The supplement of paper PMC10849652
The full data set covers some 7,900 targets. This sample favours those with a hit. About 0.6% of all pairs of compound and target were hits. Values without a mark were called inactive.

Key:
Test in all cases: log2 fold change, soluble protein after heating vs DMSO (PISA); higher = thermal stabilisation; K562 cells, 10 uM, 30 min; active = over 0.2 and 3.5 SD of the protein, either way, in both replicates (recomputed)
[1] = compound: CS(=O)(=O)c1ccc(-c2cnc(N)c(C(=O)Nc3ccccc3)n2)cc1
In short: (§1)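 Aliquots of K562 cells (2×10^6 cells/mL) treated with 10 μM compound for 30 min were heated for 3 min over 48°C-58°C. After pooling and extraction in PBS with 0.5% NP-40 at 4°C, soluble protein from a 21,000xg, 90 min spin was quantified by TMTpro 16plex LC-MS/MS with channel sums equalised. Thermal stability is expressed against control samples, from duplicates, as a log2 fold change.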

[2] = compound: C[C@@H](Oc1cc(-c2cnn(C3CCNCC3)c2)cnc1N)c1c(Cl)ccc(F)c1Cl [crizotinib]
In short: as §1

[3] = compound: C[C@@H]1COCCN1C2=NC(=NC(=C2)C3(CC3)S(=O)(=O)C)C4=C5C=CNC5=CC=C4
In short: as §1

[4] = compound: Cc1cc(Nc2cc(CN3CCOCC3)c3nc(C)c(Cc4ccc(Cl)cc4F)n3n2)n[nH]1 [gandotinib]
In short: as §1

[5] = compound: Cc1cc(Nc2cc(N3CCN(C)CC3)nc(Sc3ccc(NC(=O)C4CC4)cc3)n2)n[nH]1 [tozasertib]
In short: as §1

[6] = compound: Cc1ccc(-n2nc(C(C)(C)C)cc2NC(=O)Nc2ccc(OCCN3CCOCC3)c3ccccc23)cc1 [doramapimod]
In short: as §1

[7] = compound: Cc1ccc(C(=O)N(CCCN)[C@@H](c2nc3cc(Cl)ccc3c(=O)n2Cc2ccccc2)C(C)C)cc1 [ispinesib]
In short: as §1

[8] = compound: Cc1ccc(NC(=O)c2ccc(CN3CC[C@H](N(C)C)C3)c(C(F)(F)F)c2)cc1Nc1nccc(-c2cncnc2)n1 [bafetinib]
In short: as §1

[9] = compound: Cc1cccc(CC(=O)N2CCc3c2ccc(-c2cn(C)c4ncnc(N)c24)c3F)n1
In short: as §1

[10] = compound: Cc1cn(-c2cc(NC(=O)c3ccc(C)c(Nc4nccc(-c5cccnc5)n4)c3)cc(C(F)(F)F)c2)cn1 [nilotinib]
In short: as §1

[11] = compound: Cc1nc(Nc2n[nH]c3c2CN(C(=O)N[C@H](CN(C)C)c2ccccc2)C3(C)C)c2sccc2n1
In short: as §1

[12] = compound: Cc1ncc(-c2ccnc(Nc3ccc(S(C)(=O)=O)cc3)n2)n1C(C)C
In short: as §1

[13] = compound: Cn1cc(-c2ccc3nnc(C(F)(F)c4ccc5ncccc5c4)n3n2)cn1
In short: as §1

[14] = compound: Cn1cncc1[C@@](N)(c1ccc(Cl)cc1)c1ccc2c(c1)c(-c1cccc(Cl)c1)cc(=O)n2C [tipifarnib]
In short: as §1

[15] = compound: FC(F)(F)c1ccc(/C=C/c2nc(COc3ccc(CCCCn4ccnn4)cc3)co2)cc1 [mubritinib]
In short: as §1

[16] = compound: C[C@H](C1=CC=C(C=C1)C(=O)NC2=C3C=CNC3=NC=C2)N
In short: as §1

[17] = compound: C[C@H](Nc1ncnc2nc[nH]c12)c1cc2cccc(Cl)c2c(=O)n1-c1ccccc1 [duvelisib]
In short: as §1

[18] = compound: Cc1cc(SCc2sc(-c3ccc(C(F)(F)F)cc3)nc2C)ccc1OCC(=O)O
In short: as §1

[19] = compound: Cc1nc(Nc2ncc(C(=O)Nc3c(C)cccc3Cl)s2)cc(N2CCN(CCO)CC2)n1 [dasatinib]
In short: as §1

[20] = compound: Cn1cc(-c2ccc3c(c2)CCN3C(=O)Cc2cccc(C(F)(F)F)c2)c2c(N)ncnc21
In short: as §1

Sequence of UniProt Q96G97 (Q96G97 whole entry, looked up): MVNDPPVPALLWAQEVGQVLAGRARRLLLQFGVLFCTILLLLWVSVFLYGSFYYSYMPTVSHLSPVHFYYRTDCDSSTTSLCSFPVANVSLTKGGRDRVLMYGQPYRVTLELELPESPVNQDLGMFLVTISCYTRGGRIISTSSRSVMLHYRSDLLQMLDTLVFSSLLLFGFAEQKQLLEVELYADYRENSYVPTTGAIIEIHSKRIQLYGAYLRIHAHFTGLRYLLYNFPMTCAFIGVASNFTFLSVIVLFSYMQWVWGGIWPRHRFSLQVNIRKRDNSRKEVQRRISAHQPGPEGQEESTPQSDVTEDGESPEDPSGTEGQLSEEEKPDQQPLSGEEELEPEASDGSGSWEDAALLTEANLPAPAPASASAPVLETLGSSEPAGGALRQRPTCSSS
Sequence of UniProt Q9NVI7 (Q9NVI7 whole entry, looked up): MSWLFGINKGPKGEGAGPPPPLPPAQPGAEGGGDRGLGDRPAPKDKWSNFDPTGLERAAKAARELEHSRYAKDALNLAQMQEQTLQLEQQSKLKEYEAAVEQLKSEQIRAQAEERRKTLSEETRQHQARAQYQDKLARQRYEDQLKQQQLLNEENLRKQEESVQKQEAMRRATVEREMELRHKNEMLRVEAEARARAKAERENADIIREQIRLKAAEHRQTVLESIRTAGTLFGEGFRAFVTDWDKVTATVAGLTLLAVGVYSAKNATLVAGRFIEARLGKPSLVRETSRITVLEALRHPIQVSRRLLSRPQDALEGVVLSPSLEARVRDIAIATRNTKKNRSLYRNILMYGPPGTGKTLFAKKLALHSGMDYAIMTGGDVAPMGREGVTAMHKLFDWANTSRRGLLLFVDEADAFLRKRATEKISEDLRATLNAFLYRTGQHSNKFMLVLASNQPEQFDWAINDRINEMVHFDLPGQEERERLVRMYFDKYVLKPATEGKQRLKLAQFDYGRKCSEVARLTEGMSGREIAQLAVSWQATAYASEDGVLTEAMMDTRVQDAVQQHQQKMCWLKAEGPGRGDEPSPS
Sequence of UniProt Q96KE9 (Q96KE9 whole entry, looked up): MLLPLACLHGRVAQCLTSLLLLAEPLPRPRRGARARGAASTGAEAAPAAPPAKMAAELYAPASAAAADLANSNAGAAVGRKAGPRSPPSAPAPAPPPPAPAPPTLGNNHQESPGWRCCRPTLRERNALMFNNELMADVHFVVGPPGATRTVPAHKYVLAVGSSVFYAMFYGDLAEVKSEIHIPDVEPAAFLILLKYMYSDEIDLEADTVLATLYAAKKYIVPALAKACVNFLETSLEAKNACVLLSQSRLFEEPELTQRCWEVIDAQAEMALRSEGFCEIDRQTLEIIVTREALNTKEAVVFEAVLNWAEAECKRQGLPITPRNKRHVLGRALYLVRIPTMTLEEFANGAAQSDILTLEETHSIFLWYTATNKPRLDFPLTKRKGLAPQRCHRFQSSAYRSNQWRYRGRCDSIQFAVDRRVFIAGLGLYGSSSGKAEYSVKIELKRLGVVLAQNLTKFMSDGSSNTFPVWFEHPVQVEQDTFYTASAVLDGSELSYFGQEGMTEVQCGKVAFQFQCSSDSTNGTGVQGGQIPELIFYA
Sequence of UniProt Q9UNA0 (Q9UNA0 whole entry, looked up): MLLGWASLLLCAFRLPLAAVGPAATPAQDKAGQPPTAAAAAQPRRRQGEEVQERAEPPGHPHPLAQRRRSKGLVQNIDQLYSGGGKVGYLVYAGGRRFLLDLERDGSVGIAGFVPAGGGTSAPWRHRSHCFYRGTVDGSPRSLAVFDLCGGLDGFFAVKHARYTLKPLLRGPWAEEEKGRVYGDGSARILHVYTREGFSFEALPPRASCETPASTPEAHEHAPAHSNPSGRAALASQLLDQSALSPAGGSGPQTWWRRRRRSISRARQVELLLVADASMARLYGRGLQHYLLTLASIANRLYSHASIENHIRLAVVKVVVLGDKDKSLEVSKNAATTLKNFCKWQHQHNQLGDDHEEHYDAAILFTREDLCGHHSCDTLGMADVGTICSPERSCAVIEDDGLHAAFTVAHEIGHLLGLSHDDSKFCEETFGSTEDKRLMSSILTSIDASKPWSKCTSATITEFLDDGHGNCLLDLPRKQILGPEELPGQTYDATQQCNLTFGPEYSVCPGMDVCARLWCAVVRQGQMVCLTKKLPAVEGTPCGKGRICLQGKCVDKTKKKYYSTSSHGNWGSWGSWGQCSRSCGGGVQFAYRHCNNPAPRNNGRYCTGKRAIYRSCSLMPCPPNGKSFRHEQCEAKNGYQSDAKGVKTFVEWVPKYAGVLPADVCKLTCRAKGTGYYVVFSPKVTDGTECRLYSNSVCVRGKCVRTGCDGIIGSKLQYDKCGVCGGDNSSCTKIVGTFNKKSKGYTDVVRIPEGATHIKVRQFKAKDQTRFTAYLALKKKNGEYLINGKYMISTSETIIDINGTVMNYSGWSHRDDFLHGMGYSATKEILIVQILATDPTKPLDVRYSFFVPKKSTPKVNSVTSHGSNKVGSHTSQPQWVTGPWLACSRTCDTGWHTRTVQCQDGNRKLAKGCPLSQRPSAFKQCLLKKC
Sequence of UniProt P17707 (P17707 whole entry, looked up): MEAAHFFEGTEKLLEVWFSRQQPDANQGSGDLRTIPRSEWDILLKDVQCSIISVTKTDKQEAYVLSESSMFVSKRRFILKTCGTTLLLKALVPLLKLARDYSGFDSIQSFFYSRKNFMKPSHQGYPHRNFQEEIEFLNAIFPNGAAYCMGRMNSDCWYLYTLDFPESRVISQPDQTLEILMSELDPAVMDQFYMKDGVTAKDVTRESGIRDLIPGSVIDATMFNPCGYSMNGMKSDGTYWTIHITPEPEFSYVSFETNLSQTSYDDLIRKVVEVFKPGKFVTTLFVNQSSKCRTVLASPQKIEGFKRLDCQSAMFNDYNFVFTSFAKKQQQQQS
Sequence of UniProt P18846 (P18846 whole entry, looked up): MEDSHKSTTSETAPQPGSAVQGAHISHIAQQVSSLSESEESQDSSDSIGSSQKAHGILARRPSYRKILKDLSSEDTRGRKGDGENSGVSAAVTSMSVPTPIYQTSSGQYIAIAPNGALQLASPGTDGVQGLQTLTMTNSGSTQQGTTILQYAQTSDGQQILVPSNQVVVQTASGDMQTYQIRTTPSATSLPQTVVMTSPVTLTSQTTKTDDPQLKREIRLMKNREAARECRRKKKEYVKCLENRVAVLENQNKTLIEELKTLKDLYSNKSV
Sequence of UniProt Q92934 (Q92934 whole entry, looked up): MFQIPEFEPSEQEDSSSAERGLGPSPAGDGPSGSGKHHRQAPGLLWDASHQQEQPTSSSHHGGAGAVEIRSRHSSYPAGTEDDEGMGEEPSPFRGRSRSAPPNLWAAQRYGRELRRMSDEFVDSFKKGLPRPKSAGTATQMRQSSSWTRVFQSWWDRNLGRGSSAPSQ
Sequence of UniProt O14727 (O14727 whole entry, looked up): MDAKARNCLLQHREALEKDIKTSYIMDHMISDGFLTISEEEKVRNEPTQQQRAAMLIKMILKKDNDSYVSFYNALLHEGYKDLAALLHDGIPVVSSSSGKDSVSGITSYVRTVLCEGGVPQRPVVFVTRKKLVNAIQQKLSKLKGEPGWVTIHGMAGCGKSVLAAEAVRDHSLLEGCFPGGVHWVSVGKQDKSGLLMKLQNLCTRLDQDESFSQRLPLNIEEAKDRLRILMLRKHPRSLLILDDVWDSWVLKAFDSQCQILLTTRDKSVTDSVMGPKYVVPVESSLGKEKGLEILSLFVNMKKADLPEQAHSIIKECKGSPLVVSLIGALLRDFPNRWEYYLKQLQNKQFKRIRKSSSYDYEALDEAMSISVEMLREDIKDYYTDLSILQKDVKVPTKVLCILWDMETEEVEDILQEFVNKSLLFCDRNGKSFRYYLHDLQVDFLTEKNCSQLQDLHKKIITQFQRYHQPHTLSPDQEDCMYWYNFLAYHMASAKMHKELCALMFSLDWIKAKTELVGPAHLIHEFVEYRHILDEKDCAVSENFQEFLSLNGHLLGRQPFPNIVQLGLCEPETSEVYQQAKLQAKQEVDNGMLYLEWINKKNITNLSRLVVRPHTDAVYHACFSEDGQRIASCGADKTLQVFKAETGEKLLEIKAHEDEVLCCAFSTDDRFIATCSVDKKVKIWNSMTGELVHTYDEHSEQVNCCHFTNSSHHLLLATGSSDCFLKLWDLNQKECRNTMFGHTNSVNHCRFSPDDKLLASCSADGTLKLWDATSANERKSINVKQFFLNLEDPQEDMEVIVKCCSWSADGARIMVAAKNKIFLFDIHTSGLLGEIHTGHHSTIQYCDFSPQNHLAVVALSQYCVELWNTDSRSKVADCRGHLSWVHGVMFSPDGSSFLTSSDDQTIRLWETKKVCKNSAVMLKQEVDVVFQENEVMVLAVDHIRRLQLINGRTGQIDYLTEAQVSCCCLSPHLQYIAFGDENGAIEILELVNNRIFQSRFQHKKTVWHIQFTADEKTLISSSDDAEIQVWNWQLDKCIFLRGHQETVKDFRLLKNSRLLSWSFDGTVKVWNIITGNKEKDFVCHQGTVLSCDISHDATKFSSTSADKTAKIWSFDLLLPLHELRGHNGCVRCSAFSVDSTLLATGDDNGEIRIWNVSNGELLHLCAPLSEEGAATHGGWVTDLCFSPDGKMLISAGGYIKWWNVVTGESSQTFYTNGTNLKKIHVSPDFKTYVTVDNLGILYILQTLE
Sequence of UniProt P24666 (P24666 whole entry, looked up): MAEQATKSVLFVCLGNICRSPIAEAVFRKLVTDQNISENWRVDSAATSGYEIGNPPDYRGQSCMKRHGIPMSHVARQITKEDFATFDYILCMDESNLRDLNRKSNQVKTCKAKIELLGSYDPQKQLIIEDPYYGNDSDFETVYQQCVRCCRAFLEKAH
Sequence of UniProt Q8IXM2 (Q8IXM2 whole entry, looked up): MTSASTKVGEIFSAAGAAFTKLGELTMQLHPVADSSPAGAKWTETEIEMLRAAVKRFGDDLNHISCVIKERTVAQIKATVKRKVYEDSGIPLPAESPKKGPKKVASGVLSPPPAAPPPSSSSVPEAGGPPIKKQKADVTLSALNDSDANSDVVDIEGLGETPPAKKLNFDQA
Sequence of UniProt Q9Y587 (Q9Y587 whole entry, looked up): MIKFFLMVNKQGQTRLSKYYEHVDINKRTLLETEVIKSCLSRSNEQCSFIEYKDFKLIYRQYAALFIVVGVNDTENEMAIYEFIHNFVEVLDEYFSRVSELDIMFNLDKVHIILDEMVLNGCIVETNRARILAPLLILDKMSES

| Target | log2 fold change [1] | log2 fold change [2] | log2 fold change [3] | log2 fold change [4] | log2 fold change [5] | log2 fold change [6] | log2 fold change [7] | log2 fold change [8] | log2 fold change [9] | log2 fold change [10] | log2 fold change [11] | log2 fold change [12] | log2 fold change [13] | log2 fold change [14] | log2 fold change [15] | log2 fold change [16] | log2 fold change [17] | log2 fold change [18] | log2 fold change [19] | log2 fold change [20] |
| --- | --- | --- | --- | --- | --- | --- | --- | --- | --- | --- | --- | --- | --- | --- | --- | --- | --- | --- | --- | --- |
| AMD1 (UniProt P17707) | -0.058 | 0.059 | 0.035 | 0.043 | 0.105 | -0.07 | 0.008 | 0.091 | -0.141 | -0.089 | 0.001 | -0.037 | -0.071 | -0.022 | 0.056 |  |  |  |  |  |
| ATAD3A isoform 2 (UniProt Q9NVI7) | 0.003 | -0.191 | -0.052 | 0.032 | 0.005 | 0.057 | -0.348 (active) | -0.104 | 0.035 | -0.141 | -0.053 | 0 | -0.101 | 0.097 | -0.215 | 0.101 | -0.083 | 0.075 | -0.094 | -0.082 |
| ADAMTS5 (UniProt Q9UNA0) | 0.077 | 0.084 |  | 0.178 | -0.093 | 0.052 | -0.035 | -0.103 | -0.066 | 0.022 | 0.052 | -0.079 | 0.063 |  | 0.154 | -0.08 | 0.111 | -0.136 | 0.033 | 0.088 |
| APOBEC3G (UniProt Q9HC16) | -0.065 | 0.059 | -0.165 |  | 0.013 | 0.023 | -0.01 | -0.016 |  | 0.028 | 0.079 | 0.028 | -0.042 | -0.012 | 0.03 |  | -0.189 | 0.102 | 0.075 |  |
| ACP1 (UniProt P24666) | 0.077 | -0.063 | -0.033 | -0.083 | 0.108 | 0.141 |  | 0.041 | 0.013 | 0.078 | -0.071 | -0.01 |  | 0.037 | 0.035 | 0.165 | 0.021 | 0.324 | -0.129 | 0.037 |
| ANK2 (UniProt Q01484) | 0.066 | 0.062 |  | -0.092 | 0.011 | 0.055 | -0.188 | -0.281 | -0.034 | -0.265 | 0.041 | -0.042 | 0.01 | 0.034 | -0.141 | -0.005 | 0.21 | 0.089 | -0.277 | 0.012 |
| BAD (UniProt Q92934) | 0.171 | 0.076 | 0.076 | 0.018 |  | 0.003 | 0.025 | -0.151 | -0.046 | 0.034 | 0.009 | -0.069 | 0.076 | -0.005 | -0.046 | -0.036 | 0.081 | -0.033 | 0.092 | 0.077 |
| AP4S1 (UniProt Q9Y587) | -0.027 | -0.028 | 0.065 |  |  | -0.088 |  | 0.068 |  | -0.015 | -0.016 | 0.072 |  | 0.076 | -0.013 | 0.133 | -0.122 | 0.013 | -0.036 | -0.103 |
| APAF1 (UniProt O14727) | -0.045 | 0.045 | 0.115 | 0.047 |  | 0.006 | -0.181 |  | 0.042 | -0.058 | -0.015 | -0.268 | -0.016 | -0.152 | -0.032 | -0.061 | 0.268 | 0.119 | -0.121 | -0.122 |
| AP2S1 (UniProt M0QZ21) |  |  |  |  | -0.253 |  |  |  |  |  |  |  |  |  |  |  |  |  |  |  |
| ARMC8 isoform 6 (UniProt Q8IUR7) |  |  |  |  |  |  |  | -0.012 |  | -0.034 | -0.079 | -0.052 |  |  |  |  |  |  |  |  |
| BAP18 isoform 3 (UniProt Q8IXM2) |  |  |  | 0.147 | 0.012 |  |  |  | -0.182 |  |  |  |  |  | 0.117 |  |  |  |  |  |
| ARHGAP25 isoform 4 (UniProt P42331) |  |  | -0.066 | -0.056 | 0.111 |  |  | -0.035 | -0.089 | 0.28 | -0.276 | 0.078 |  |  | 0.266 | 0.309 | -0.067 | 0.299 | -0.421 | -0.009 |
| ATP6V0A1 (UniProt Q93050) |  |  |  |  |  |  |  | -0.078 |  |  |  |  |  |  |  |  |  |  |  |  |
| ASS1 (UniProt P00966) | 0.033 |  | 0.017 | -0.014 | -0.085 |  | -0.205 | -0.113 | -0.001 | -0.017 | 0.021 | -0.017 | 0.06 | 0.005 | 0.009 | -0.079 | 0.039 | -0.062 | 0.013 | 0.093 |
| ATF1 (UniProt P18846) | -0.004 |  | 0.017 | 0.067 | 0.113 |  |  | -0.12 | 0.018 | 0.035 | -0.09 | 0.064 |  | 0.06 | 0.057 | 0.073 |  |  |  | -0.006 |
| BSCL2 isoform 4 (UniProt Q96G97) |  |  | 0.05 | -0.086 | 0.008 |  |  | -0.225 | -0.041 | 0.101 | 0.026 | 0.116 |  | 0.109 | 0.133 | -0.007 | 0.129 | 0.111 | -0.14 | 0.002 |
| BTBD6 (UniProt Q96KE9) | 0.117 |  | 0.033 | 0.64 | -0.105 |  | 0.209 | -0.007 | 0.011 | 0.277 | -0.044 | -0.098 | -0.003 | -0.121 | 0.153 | -0.308 | 0.125 | -0.061 | 0.008 | 0.239 |
| AARSD1 (UniProt Q9BTE6) |  | -0.036 |  |  |  | -0.096 |  | 0.142 |  | 0.029 | -0.078 | -0.012 |  | -0.19 | 0.066 | 0.033 | -0.258 | 0.026 | -0.606 | 0.121 |
| ARHGAP4 isoform 2 (UniProt P98171) | 0.023 |  |  |  | 0.105 |  | -0.111 | 0.709 (active) |  | -0.137 | 0.436 | -0.174 | -0.046 | 0.161 | -0.164 | 0.212 | -0.202 | 0.131 | -0.097 | -0.06 |
